Values joined by “and” are separate entries in the source; they are usually repeats but may differ in a detail not shown here. Equal values may be shown once. Some structures have more than one record in an assay (separate samples or runs), and their calls can disagree. Active and inactive are the calls of the source. How the source made its calls: active means hit-call score of the fitted dose curve at least 0.9, where 1 is the maximum; inactive means score below 0.9.

This experiment is described as follows: BSK_4H_Eotaxin3: BioMAP Diversity Plus: 4H Assay for Eotaxin 3 Biomarker Activity (AID 2283000). The settings on record: primary human endothelial cells (HUVEC); actives raise or lower the signal. As for the experimental part: BSK_4H is a cell-based, multiplexed-readout assay that uses umbilical vein endothelium, a human vascular primary cell, with measurements taken at 24 hours after chemical dosing in a 96-well plate.BSK_4H_Eotaxin3 is an assay component measured in the BSK_4H assay. It measures Eotaxin-3 antibody related to regulation of gene expression using ELISA technology.Data from the assay component BSK_4H_Eotaxin3 was analyzed into 1 assay endpoint. This assay endpoint, BSK_4H_Eotaxin3, was analyzed with bidirectional fitting relative to DMSO as the negative control and baseline of activity. Using a type of binding reporter, gain or loss-of-signal activity can be used to understand changes in the signaling as they relate to the gene CCL26. Furthermore, this assay endpoint can be referred to as a primary readout, because this assay has produced multiple assay endpoints where this one serves a signaling function. To generalize the intended target to other relatable targets, this assay endpoint is annotated to the cytokine intended target family, where the subfamily is chemotactic factor.
The levels of cell surface (or secreted, indicated by the prefix "s") biomarker endpoints were measured by ELISA. Overt cytotoxicity to cells in confluent adherent cultures (all systems other than the BT system) was assessed by measuring total protein levels using sulforhodamine B (SRB) staining in parallel cultures at the time of biomarker measurements, indicated as SRB endpoints. For proliferation assays for adherent cell types, individual cell types are cultured at sub-confluence and relative cell numbers quantified by SRB staining at time points optimized for each system (48 h: 3C and CASM3C systems; 72 h: BT and HDF3CGF systems; 96 h: SAg system). SRB was performed by staining cells with 0.1% SRB after fixation with 10% TCA and reading wells at 560 nm.Viability and proliferation of PBMC (T cells) was quantified by Alamar Blue reduction for the SAg and BT systems. For PBMC viability (referred to as PBMC Cytotoxicity within the assay endpoint names), cells were plated (75,000/well in a 96-well plate) and then chemical samples added for 1 h before addition of activators, SEB and TSST-1 (20 ng/mL final concentration each). Cells were incubated for 90 h. Then, Alamar Blue (20 uL/well) (Invitrogen, Cat DAL1100) was added for 6 h, and the plates were read with a fluorescence microplate reader at 546/580 nm (excitation/emission). For PBMC proliferation, cells were plated and activated as above but incubated for only 16 h prior to addition of Alamar Blue. Plates were read after 6 h.
As for `C[C@]12CCC(=O)C=C1CC[C@@H]1[C@@H]2CC[C@]2(C)C(=O)CC[C@@H]12`, the outcome was inactive.
As a reminder, the AC50 is the midpoint of the concentration-response curve, whichever way the signal moves. For `CO/C=C(/C(=O)OC)c1ccccc1COc1cccc(C(F)(F)F)n1`, the concentration at half-maximal activity (AC50) was 16.5 µM (active).
For the compound `O=C(NC(=O)c1cc(F)c(F)cc1Cl)Nc1cc(F)ccc1N1CCC(C(=O)O)CC1`, the result was inactive.
Still for that read-out and setting: for `Cc1ccc(O)c(C)c1` the value was “inactive”.
On to `ClC(Cl)=C(c1ccc(Cl)cc1)c1ccc(Cl)cc1`, for which the AC50 is 31.2 µM (active).
Turning to `Cc1cccc([N+](=O)[O-])c1`, the result was inactive.
The same measure, in the same setting: for `Cc1ccccc1O` the value was “inactive”.
On the same count and under the same terms, next, `Cc1cc(-c2ccc(N)c(C)c2)ccc1N`: “inactive”.
Consider `CCCCCCCCCc1ccc(O)cc1`, for which the AC50 is 15.2 µM (active).
On to `Sc1ccccc1`, for which the outcome was inactive.
Still for that read-out and setting: for `N#Cc1ccc(N(CC(N)=O)CC(F)(F)F)cc1C(F)(F)F` the value was “inactive”.
As to `c1ccc(-c2ccccc2)cc1`, the outcome was inactive.
For the compound `Oc1c(Cl)c(Cl)c(Cl)c(Cl)c1Cl`, the AC50 was 17 µM (active) and 9.54 µM (active).
On to `CCOP(=S)(OCC)SCSC(C)(C)C`, for which the result was inactive.
With `O=S(=O)(O)C(F)(F)C(F)(F)C(F)(F)C(F)(F)C(F)(F)C(F)(F)F`, the result was inactive.
With `Clc1ccc(C(c2ccccc2Cl)C(Cl)(Cl)Cl)cc1` (stereo not given), the AC50 was 20.3 µM (active).
For `Clc1ccc(C(Cl)(Cl)Cl)cc1`, the result was inactive.
With `CC(c1ccc(O)cc1)(c1ccc(O)cc1)c1ccc(O)cc1`, the concentration at half-maximal activity (AC50) is 31.4 µM (active).
On to `O=C(NC(=O)c1c(F)cccc1F)Nc1cc(Cl)c(OC(F)(F)C(F)F)c(Cl)c1`, for which the outcome was inactive.
For the compound `C[C@]12CCC(=O)C=C1CC[C@@H]1[C@@H]2CC[C@@]2(C)[C@H]1CC[C@]2(C)O`, the outcome was inactive.
Consider `CCOC(=O)C(O)(c1ccc(Cl)cc1)c1ccc(Cl)cc1`, for which the AC50 was 34.6 µM (active).
With `COc1ccc(O)c(C(C)(C)C)c1`, the result was inactive.
The same measure, in the same setting: for `Cc1cc(O)ccc1Cl` the value was “inactive”.
The same measure, in the same setting: next, `O=C(N[C@H]1CN2CCC1CC2)c1cc2ccoc2cn1`: “inactive”; `Cc1cc2c3c(c1)C(c1ccccc1)=N[C@@H](NC(=O)c1ccncc1)C(=O)N3CC2`: “inactive”; `Cc1ccccc1[N+](=O)[O-]`: “inactive”.
Still for that read-out and setting: for `ClC1=C(Cl)[C@]2(Cl)[C@@H]3[C@@H]4C[C@@H]([C@H]5O[C@@H]45)[C@@H]3[C@@]1(Cl)C2(Cl)Cl` the value was “inactive”; for `ClC1=C(Cl)[C@]2(Cl)[C@@H]3[C@@H](Cl)[C@H]4O[C@H]4[C@@H]3C1(Cl)C2(Cl)Cl`, “inactive”.
Turning to `CCCCCCCCOC(=O)c1ccccc1C(=O)OCCCCCCCC`, the half-maximal activity concentration (AC50) was 14 µM (active).
On the same count and under the same terms, next, `Oc1ccc(C(c2ccc(O)cc2)(C(F)(F)F)C(F)(F)F)cc1`: 34.8 µM (active).
As for `CN(C)c1nc(=O)n(C2CCCCC2)c(=O)n1C`, the outcome was inactive.
`O=C(O)C(F)(F)C(F)(F)C(F)(F)C(F)(F)C(F)(F)C(F)(F)C(F)(F)C(F)(F)F`: the AC50 is 40.2 µM (active) and 43.3 µM (active); the outcome was inactive.
Take `c1cc2ccc3cccc4ccc(c1)c2c34`: the outcome was inactive.
On to `Cc1cccc(C)c1N`, for which the result was inactive.
Still for that read-out and setting: next, `Cc1ccccc1CO[C@@H]1C[C@@]2(C(C)C)CC[C@]1(C)O2`: “inactive”; `CCNc1nc(NC(C)C)nc(SC)n1`: “inactive”.
With `CCCCCCCCCC[N+](C)(C)CCCCCCCCCC`, the AC50 is 4.08 µM (active).
Consider `O=C(O)C(F)(F)C(F)(F)C(F)(F)C(F)(F)C(F)(F)F`, for which the result was inactive.
With `CCC(=O)O[C@H]1CC[C@H]2[C@@H]3CCC4=CC(=O)CC[C@]4(C)[C@H]3CC[C@]12C`, the AC50 is 36 µM (active).

These data come from PubChem BioAssay (EPA / NIEHS).
